Data from PubChem BioAssay (EPA / NIEHS).
Activity calls are given as the source filed them. How the source made its calls: active means hit-call score of the fitted dose curve at least 0.9, where 1 is the maximum; inconclusive means response in the unintended direction; inactive means score below 0.9.

Target: Androgen Receptor/SRC-1 Co-activator, AR (gene 367) (UniProt P10275)
Assay: OT_AR_ARSRC1_0960: Odyssey Thera (OT) 16-hour HEK293T Protein-Complementation Assay for Androgen Receptor/SRC-1 Co-activator (AID 2283353);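 further: actives raise the signal above DMSO so potency reflects increased AR and SRC-1 complex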
Experimental: OT_AR_ARSRC1_0960 is a cell-based, single-readout assay that uses HEK293T, a human kidney cell line, with measurements taken at 16 hours after chemical dosing in a 384-well plate.OT_AR_ARSRC1_0960 is one of one assay component(s) measured or calculated from the OT_AR_ARSRC1_0960 assay. It is designed to make measurements of protein fragment complementation, a form of binding reporter, as detected with fluorescence intensity signals by Protein-fragment Complementation technology.Data from the assay component OT_AR_ARSRC1_0960 was analyzed into 1 assay endpoint. This assay endpoint, OT_AR_ARSRC1_0960, was analyzed in the positive analysis fitting direction relative to DMSO as the negative control and baseline of activity. Using a type of binding reporter, measures of receptor for gain-of-signal activity can be used to understand the binding at the pathway-level as they relate to the gene AR. Furthermore, this assay endpoint can be referred to as a primary readout, because the performed assay has only produced 1 assay endpoint. To generalize the intended target to other relatable targets, this assay endpoint is annotated to the nuclear receptor intended target family, where the subfamily is steroidal.
Protein-fragment complementation assay, or PCA, is a method for the identification and quantification of protein-protein interactions. In the PCA, the proteins of interest ("bait" and "prey") are each covalently linked to fragments of a third protein (e.g. DHFR, which acts as a "reporter"). Interaction between the bait and the prey proteins brings the fragments of the reporter protein in close proximity to allow them to form a functional reporter protein whose activity can be measured. The OT AR / SRC-1 assay assessed androgen receptor chemical interactions using a rapidly maturing, intensely fluorescent mutant of YFP known as Venus, rationally dissected into two separate fragments. […] Fusion constructs were transfected into HEK293T cells with a (Gly4Ser)2 linker between the AR/SRC-1 and YFP fragment genes to facilitate complementation when interacting proteins bring fragments into close proximity. The construct is stably expressed in HEK293T cells. […] Images were acquired on an Evotec Opera at 2 wavelengths (488 and 635nm), and the ratio of fluorescence in the nucleus relative to fluorescence in the cytoplasm (N/C Ratio) in the 488nm channel was calculated for a minimum of 400 cells per image. Both agonists and antagonists of the AR receptor induce nuclear translocation to varying degrees. […] The OT AR/SRC-1 assay was also run for 16 hours (see description for OT_AR_ARSRC1_0960).

Androgen Receptor/SRC-1 Co-activator, AR (gene 367), sequence (P10275 whole entry, looked up): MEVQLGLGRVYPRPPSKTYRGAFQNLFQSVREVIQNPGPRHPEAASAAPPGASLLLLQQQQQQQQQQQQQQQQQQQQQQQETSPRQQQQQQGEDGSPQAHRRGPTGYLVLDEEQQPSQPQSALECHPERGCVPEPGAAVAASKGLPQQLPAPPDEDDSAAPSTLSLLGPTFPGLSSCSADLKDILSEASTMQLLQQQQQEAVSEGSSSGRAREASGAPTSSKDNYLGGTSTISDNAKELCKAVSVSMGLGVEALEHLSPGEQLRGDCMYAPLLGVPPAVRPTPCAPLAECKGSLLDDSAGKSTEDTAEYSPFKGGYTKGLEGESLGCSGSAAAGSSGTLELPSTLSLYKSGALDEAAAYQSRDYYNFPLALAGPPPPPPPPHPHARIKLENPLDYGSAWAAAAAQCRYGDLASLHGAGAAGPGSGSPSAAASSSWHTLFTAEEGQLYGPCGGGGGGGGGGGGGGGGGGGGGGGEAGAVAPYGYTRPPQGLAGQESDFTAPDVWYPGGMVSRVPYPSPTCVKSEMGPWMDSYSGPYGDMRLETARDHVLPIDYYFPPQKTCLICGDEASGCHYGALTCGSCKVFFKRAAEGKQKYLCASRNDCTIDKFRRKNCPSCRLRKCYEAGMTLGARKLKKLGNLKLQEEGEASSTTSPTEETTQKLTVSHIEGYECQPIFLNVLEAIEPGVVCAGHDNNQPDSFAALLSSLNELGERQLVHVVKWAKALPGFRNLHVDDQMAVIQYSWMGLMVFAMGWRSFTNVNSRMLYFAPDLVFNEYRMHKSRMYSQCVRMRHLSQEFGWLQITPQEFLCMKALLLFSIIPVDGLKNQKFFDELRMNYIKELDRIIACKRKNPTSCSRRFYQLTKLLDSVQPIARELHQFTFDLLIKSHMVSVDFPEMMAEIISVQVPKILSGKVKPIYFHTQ

Q: Which outcome does the source give for O=C(Oc1ccccc1)c1cccc(C(=O)Oc2ccccc2)c1 here?
A: inactive

Q: With C#CC(O)C(CC)CCCC (stereo not drawn) as the compound, how does the AC50 read?
A: 72.6 µM (active)

Q: Which AC50 does the source give for O=Cc1ccccc1C=O here?
A: 75.3 µM (active)

Q: How did the AC50 turn out when CSc1ccc(Oc2ccc(S(N)(=O)=O)cc2CN(C)C)cc1C was run?
A: 80.7 µM (active)

Q: Which outcome does the source give for O=C(NS(=O)(=O)/C=C/c1cccs1)c1ccc(F)cc1Br here?
A: inactive

Q: For Cc1ccc(-c2cc(C(F)(F)F)nn2-c2ccc(S(N)(=O)=O)cc2)cc1, which AC50 is on record?
A: 33.7 µM (active)

Q: How did the outcome turn out when C=CCCCCCCCCCCCC was run?
A: inactive

Q: O=C1OC(c2ccc(O)cc2)(c2ccc(O)cc2)c2ccccc21 was tested. Which AC50 did it give?
A: 35.3 µM (active)

Q: CCCCCCCCCC[N+](C)(C)[O-] was tested. Which outcome did it give?
A: inactive

Q: CCC(C)N(C)C(=O)c1cc2ccccc2c(-c2ccccc2Cl)n1 (stereo not drawn) was tested. Which AC50 did it give?
A: 26 µM (active)

Q: With Cc1c(C)c2c(c(C)c1O)CCC(C)(COc1ccc(CC3SC(=O)NC3=O)cc1)O2 (stereo not drawn) as the compound, how does the AC50 read?
A: 27.4 µM (active)

Q: For CC1=C(C)S(=O)(=O)CCS1(=O)=O, which outcome is on record?
A: inactive

Q: With NCCOCCOCCN as the compound, how does the outcome read?
A: inactive

Q: How did the outcome turn out when Cc1cc(SC2=C(O)C[C@@](CCc3ccc(N)cc3)(C(C)C)OC2=O)c(C(C)(C)C)cc1CO was run?
A: inactive

Q: With Nc1nc(=S)c2[nH]cnc2[nH]1 as the compound, how does the outcome read?
A: inactive

Q: Which outcome does the source give for O=C1CCCCC1 here?
A: inactive

Q: CCOCCOCCO was tested. Which outcome did it give?
A: inactive

Q: Which AC50 does the source give for CC(C)OC(=O)C(C)(C)Oc1ccc(C(=O)c2ccc(Cl)cc2)cc1 here?
A: 34.4 µM (active)
